From PubChem BioAssay AID493210 (National Center for Advancing Translational Sciences (NCATS), 2011) come the findings set out here.

The assay concerns the target Aldehyde dehydrogenase 1A1 (Homo sapiens) (UniProt P00352). Put plainly: Inhibitors of Aldehyde Dehydrogenase 1 (ALDH1A1): Followup Confirmation and Counterscreen. The settings on record: purified ALDH1A1, NADH fluorescence, propionaldehyde/NAD+. From the text: Aldehyde dehydrogenase 1 (ALDH1A1) catalyzes the NAD+ dependent oxidation of a variety of endogenous and exogenous aldehydes to the corresponding carboxylic acids. The enzyme is the critical step in the metabolic activation of retinoic acid, which plays essential roles as nuclear receptor ligand. […] See [1] through for more information on ALDH1A1. Inhibition of ALDH1A1 activity was screened by utilizing propionaldehyde as an electron donor and NAD+ as an electron acceptor/cofactor. An increase in the fluorescence intensity due to conversion of NAD+ to NADH was used to measure the enzyme activity. See [5] for screening methodology used. References: [1] Manzer R, Qamar L, Estey T, Pappa A, Petersen DR, Vasiliou V. Molecular cloning and baculovirus expression of the rabbit corneal aldehyde dehydrogenase (ALDH1A1) cDNA. DNA Cell Biol. 2003 May;22(5):329-38. […] Quantitative high-throughput screening: a titration-based approach that efficiently identifies biological activities in large chemical libraries. […]
Buffer: 100 mM Hepes pH 7.5, 0.01% Tween 20. […] The plates were immediately transferred to and read twice on ViewLux High-throughput CCD imager (Perkin-Elmer) 20 minutes apart using 360 nm excitation and 450 nm emission fluorescence protocol. The fluorescence intensity difference between the second and the first time points was used to compute reaction progress.

The list shows a part of the results. Calls of active or inactive are those of the source. Calls follow the shape of the full dose curve.

Chain of Aldehyde dehydrogenase 1A1 (Homo sapiens) (P00352 whole entry, looked up): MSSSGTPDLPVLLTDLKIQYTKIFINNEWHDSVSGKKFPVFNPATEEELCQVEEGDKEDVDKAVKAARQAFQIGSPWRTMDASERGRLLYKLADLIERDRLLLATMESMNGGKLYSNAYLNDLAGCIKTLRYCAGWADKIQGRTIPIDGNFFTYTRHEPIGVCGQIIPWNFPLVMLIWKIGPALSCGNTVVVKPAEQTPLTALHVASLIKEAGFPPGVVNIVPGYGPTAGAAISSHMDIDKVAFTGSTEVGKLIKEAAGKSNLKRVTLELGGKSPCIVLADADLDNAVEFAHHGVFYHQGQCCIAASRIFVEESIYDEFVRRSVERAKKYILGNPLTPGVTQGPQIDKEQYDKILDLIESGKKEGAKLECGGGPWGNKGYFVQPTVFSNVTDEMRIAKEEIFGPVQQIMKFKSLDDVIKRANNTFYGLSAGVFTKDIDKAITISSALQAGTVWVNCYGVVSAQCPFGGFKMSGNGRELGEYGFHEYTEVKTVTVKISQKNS

On to `C[C@]12CC[C@@H]3C(=CCc4cc(O)ccc43)[C@@H]1CCC2=O`, for which the Potency is 501 nM (active).
